Source: PubChem
Shown are actives, neighbours in structure and some others; about 11% of the full set was active somewhere.
JMJD2A Tudor = blocks the human JMJD2A Tudor domain; O75164; AlphaScreen JMJD2A-Tudor / H3K4me3 peptide binding; Potency, µM (highest dose often 114 µM), actives largely listed as inhibitors; actives 4.4% (n = 390,000); further: nearly all actives have a fitted effect of over 50% in size
HP1b binding inh = HP1-beta chromodomain-methylated histone interaction inhibition; P83916; AlphaScreen HP1-beta / biotin-H3K9me3 peptide binding; Potency, µM (top dose mostly 114 µM), actives largely listed as inhibitors; actives 0.56% (n = 390,000); AID 540317; further: nearly all actives have a fitted effect of over 70% in size
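Compound inhibition of the preformed complex between 50 nM HP1-beta and 50 nM biotinylated H3K9me3 peptide was read by AlphaScreen. Buffer was PBS pH 7.4 with 0.01% Tween-20. Incubations ran 30 min at room temperature, with 10 ug/mL donor/acceptor beads.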
G9a inh = inhibitors of human histone lysine methyltransferase G9a | Q96KQ7 | G9a H3K9 monomethylation, AlphaScreen, 2 h | actives 8.8% (n = 350,000) | Potency, µM (series often up to 102 µM), actives largely listed as inhibitors; further: nearly all actives have a fitted effect of over 75% in size
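Compounds were preincubated with 20 nM G9a for 15 min, after which biotinylated H3K9 peptide (500 nM) and SAM (20 uM) started a 2 h room-temperature reaction. Monomethylated product was quantified by antibody-based AlphaScreen chemiluminescence.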
VDR inh = inhibitors of human vitamin D receptor. P11473. VDR-SRC2-3 peptide fluorescence polarization, 2 h. Potency, µM, most hits filed as inhibitors. actives 0.93% (n = 400,000)
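Measured by FP: displacement of SRC2-3 coactivator peptide from VDR by library compounds, following a two-hour ambient incubation.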
PLK1 PBD inh = blocks phosphopeptide binding to human PLK1 polo-box domain; P53350; Plk1 PBD binding of FITC phosphopeptide, fluorescence polarization; Potency, µM, usual class: inhibitors; actives 2.8% (n = 360,000); AID 720504; further: series mostly up to about 57 µM; nearly all actives have a fitted effect of over 65% in size
BAZ2B inh = blocks human BAZ2B; AID 504333; Potency, µM (series often up to 114 µM), most hits filed as inhibitors; AlphaScreen BAZ2B-H3K14Ac peptide displacement; actives 4.4% (n = 360,000); Q9UIF8; further: nearly all actives have a fitted effect of over 60% in size
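Multi-concentration screen (max 110 uM) measuring displacement of acetylated histone H3 peptide from BAZ2B by AlphaScreen, using 50 nM protein, 50 nM peptide and 10 ug/mL streptavidin donor plus Ni-chelate acceptor beads.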
Hits are given with their value; i = inactive; ? = inconclusive; nt = no result shown; [ ] = dose if it differs, or a comment. The call rests on the fitted dose curve; in most records, active means well fitted curve in the direction sought with a large enough effect; inconclusive means small, poorly fitted or top-dose-only effect, or another doubt; inactive means no such curve, though single readings can be large; an effect the other way counts as inactive or inconclusive.

SMILES	JMJD2A Tudor	HP1b binding inh	G9a inh	VDR inh	PLK1 PBD inh	BAZ2B inh
CC1=CC(C)C2COC(c3ccc[n+](C)c3)C1C2C (configuration not stated)	i	i	7.1µM	i	i	i
Cc1c(NC(=S)NC(NC(=O)CC(C)C)C(Cl)(Cl)Cl)c(=O)n(-c2ccccc2)n1C (configuration not stated)	?	i	?	i	i	i
CCOC(=O)c1[nH]c(C)c(C(=O)OCC(=O)N(Cc2ccccc2)C(C)C)c1C	?	i	i[2.33 µM]	i	i	i
CCOc1ccccc1/C=N/Nc1ccnc(=O)[nH]1	i	i	i[2.33 µM]	i	i	i
CCN(CC)CCN(C(=O)CCS(=O)(=O)c1ccccc1)c1nc2cc3c(cc2s1)OCO3	i	i	45µM	i	i	i
Cc1cc(C)c2c(=O)n(CC(=O)Nc3cccc(F)c3)sc2n1	1.1µM	?	0.32µM	14µM	1.9µM	50µM
C=CCn1c(N)c(C(=O)Nc2ccc(C)cc2)sc1=S	i	i	i	i	i	i
c1coc(-c2cnc3ccccc3n2)c1	nt	nt	nt	nt	i	nt
CC(=O)c1ccccc1OC(=O)COc1ccc(Cl)cc1C	i[11.4 µM]	i	i	?	21µM	i
O=C(c1cccc([N+](=O)[O-])c1)N1CCN(c2ccc(Cl)cc2)CC1	i	i	?	i	i	?
CCc1nnc(NC(=O)c2nc(Cl)ccc2Cl)s1	i	i	?	i	i	i
COc1ccc(Nc2nc(-c3c[nH]c4ccccc34)cs2)cc1	i	i	?	i	i	44.7µM
CCCCNC(=O)CSc1nnc(-c2c[nH]c3ccccc23)n1CC1CCCO1 (configuration not stated)	i	i	i[12.7 µM]	i	i	i
CC(=O)Nc1cccc(NC(=S)Nc2ccc(F)c(Cl)c2)c1	i	i	?	i	30µM	i
C/C(=N\Nc1nnc(C)c(=O)[nH]1)C(=O)O	?	i	i[2.33 µM]	i	i	13µM
O=C1c2cccnc2C(Nc2ccccc2Br)N1Cc1ccco1 (configuration not stated)	i	i	50µM	i	i	i
CCN(CC)C(=O)Cn1cc(S(=O)(=O)CC(=O)Nc2ccc3c(c2)OCCO3)c2ccccc21	i	i	56µM	i	i	nt
NS(=O)(=O)c1ccc(Sc2ccccn2)c([N+](=O)[O-])c1	i	i	i	i	i	i
COCCN1CCc2[nH]c(=S)[nH]c(=O)c2C1	i	i	32µM	i	i	?
COC(=O)c1ccc(-n2c(C)cc(C(=O)CSc3cccc[n+]3[O-])c2C)cc1	i	i	50.1µM	i	i	i
O=C(Nc1cc(Cl)ccc1Cl)C1(c2cccs2)CCOCC1	i	i	i	i	nt	i
Cc1ccc(S(=O)(=O)NC2OC(=O)C(Cl)=C2Cl)cc1 (configuration not stated)	i	i	?	i	i	79.4µM
O=C(O)CSc1ncnc2sc3c(c12)CCC3	i	i	i	i	i	50µM
COc1ccc(N2CCN(C(=O)CN3C(=O)NC(c4ccc(OC)cc4)(c4ccc(OC)cc4)C3=O)CC2)cc1	?	i	nt	i	i	i
Cn1c(=O)c2cc(S(=O)(=O)NC(Cc3ccccc3)C(=O)NCC3CCCO3)ccc2n(C)c1=O (configuration not stated)	i	i	i	i	i	i
SMILES	JMJD2A Tudor	HP1b binding inh	G9a inh	VDR inh	PLK1 PBD inh	BAZ2B inh
COc1cccc(C(c2c(C)[nH]n(-c3ccccc3)c2=O)c2c(C)[nH]n(-c3ccccc3)c2=O)c1OC	?	i	?	?	12µM	?
COc1ccccc1/C=C/C=N/n1c(-c2cc(C)[nH]n2)n[nH]c1=S	7.9µM	i	1.6µM	i	i	?
O=C(CCS(=O)(=O)c1cccs1)Nc1ccc(C(=O)Nc2cccc(Cl)c2)cc1	i	i	i	i	nt	i
O=C1c2ccccc2NC(c2cc(Cl)cc(Cl)c2O)N1Cc1cccnc1 (configuration not stated)	i	i	79.4µM	i	i	?
COc1ccccc1Nc1nc(NCCO)c2ccccc2n1	nt	nt	i	nt	nt	i
CCOC(=O)c1c(C=O)c(C)n(Cc2ccc(Cl)cc2)c1C	?	i	i	i	i	i
CCOc1cc(C2c3c(-c4ccccc4O)n[nH]c3C(=O)N2Cc2cccnc2)ccc1O (configuration not stated)	i	i	i	i	nt	i
CCOc1ccc(N2C(=O)C(=O)/C(=C(/O)c3ccccc3)C2c2ccccc2[N+](=O)[O-])cc1 (configuration not stated)	i	i	44.7µM	i	i	i
O=C(NC(=S)Nc1nc2c(s1)CCCC2)c1ccc(C(=O)c2ccccc2)cc1	i	i	i	i	i	i
CCOc1ccc(OCC)c(NC(=O)CN2CCN(c3cccc(C)c3C)CC2)c1	1.58µM	?	?	i	i	?
CCN(Cc1cccs1)C(=O)CN1C(=O)NC(c2ccccc2)(c2ccccc2)C1=O	i	i	7.94µM	i	i	i
CCC(=O)N1c2ccccc2NC2=C(C(=O)CC(C)(C)C2)C1c1cccnc1 (configuration not stated)	i	i	i	i	i	i
CCOc1ccc(NC(=O)c2ccc(NCC(=O)N3CCCCCC3)cc2)cc1	i	i	25.1µM	i	i	i
COc1ccc(CNC(=O)C2CCN(c3nnc(-n4c(C)ccc4C)s3)CC2)c(OC)c1	i	i	i	i	nt	i
Cc1ccc(-c2onc(C)c2C)cc1S(=O)(=O)Nc1cccc(Cl)c1C	i	i	i	i	nt	i
CCc1ccccc1NC(=S)NCC1CCN(c2ccc(OC)cc2)C1 (configuration not stated)	35µM	13µM	?	i	?	22µM
COc1cc(OC)c(NC(=O)CN(C)S(=O)(=O)c2ccc3c(c2)CCCC(=O)N3)cc1Cl	i	i	i	i	nt	i
C/C(=C\C(=O)c1sccc1Cl)N(C)C	i	i	i	i	i	?
CCN(CC)CCCN1C=C2C(=O)C(C)(OC(=O)C3CCCC3)C(=O)C=C2C=C1c1ccsc1 (configuration not stated)	?	i	i	i	i	i
COc1ccc(CNC(=O)CC(c2ccc(OC)c(OC)c2)N2Cc3ccccc3C2=O)cc1 (configuration not stated)	i	i	i	i	nt	i
COc1ccc(OCC(=O)Nc2cc(-c3cccc(Cl)c3)nn2-c2ccccc2)cc1	i	i	i	i	nt	i
CCOC(=O)c1c(NC(=O)c2cc(C)on2)sc(C)c1C	i	i	3.2µM	79µM	nt	i
COc1ccc(OCC(=O)N2CCN(C(=O)c3cccc(OC)c3)CC2)cc1	i	i	i	i	nt	i
NCCO/C=C/[C@H](N)C(=O)O	nt	nt	i	i	nt	nt
C=CCOC(=O)/C(=C\c1cccc2ccccc12)NC(=O)c1ccccc1	i	i	i	i	i	i
